Source: PubChem BioAssay AID1159580 (chemical genetic matrix, 2015)
Out of some 5,500 compounds screened, about 2,000 (36%) were called active. Not shown: some 18% with an inconclusive outcome. Cut-off read from the data, not from the text of the source: active = normalized growth mostly below about 0.91 (no sharp cut-off); inconclusive = no clear call, values can overlap the other calls; inactive = mostly above about 0.92. Some of the results follow.

Experiment: chemical genetic growth profiling, strain panel (AID 1159580);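 note: tested at 20 µM; growth read once vehicle control cultures reached saturation at 30 °C; 1 = growth at the plate median or of vehicle wells; lower values mean less growth of the strain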
Conditions: growth OD

Measured: normalized growth

N#Cc1c(Cl)c(Cl)c(Cl)c(C#N)c1Cl
active: S. cerevisiae deletion strains, locus YKL160W, strain elf1, active compounds read low 0.0734 | S. cerevisiae deletion strains, locus YKR026C, strain gcn3, active compounds read low 0.0728 | S. cerevisiae deletion strains, locus YKR091W, strain srl3, active compounds read low 0.0738 | S. cerevisiae deletion strains, locus YLL001W, strain dnm1, active compounds read low 0.0739 | S. cerevisiae deletion strains, locus YLL026W, active compounds read low 0.068 | S. cerevisiae deletion strains, locus YLL041C, strain sdh2, active compounds read low 0.0683 | S. cerevisiae deletion strains, locus YLR027C, strain aat2, active compounds read low 0.072 | S. cerevisiae deletion strains, locus YLR113W, strain HOG1, active compounds read low 0.153 | S. cerevisiae deletion strains, locus YLR221C, strain rsa3, active compounds read low 0.0754 | S. cerevisiae deletion strains, locus YLR258W, strain gsy2, active compounds read low 0.0732 | S. cerevisiae deletion strains, locus YLR262C, strain YPT6 (second series), active compounds read low 0.0948 | S. cerevisiae deletion strains, locus YLR320W, strain mms22, active compounds read low 0.0991 | S. cerevisiae deletion strains, locus YLR342W, strain FKS1, active compounds read low 0.0799 | S. cerevisiae deletion strains, locus YLR357W, strain rsc2, active compounds read low 0.146 | S. cerevisiae deletion strains, locus YLR370C, strain arc18, active compounds read low 0.0758 | S. cerevisiae deletion strains, locus YLR384C, strain iki3, active compounds read low 0.0759 | S. cerevisiae deletion strains, locus YML120C, strain ndi1, active compounds read low 0.0696 | S. cerevisiae deletion strains, locus YMR058W, strain fet3, active compounds read low 0.074 | S. cerevisiae deletion strains, locus YMR125W, strain sto1, active compounds read low 0.0959 | S. cerevisiae deletion strains, locus YMR129W, active compounds read low 0.0707 | S. cerevisiae deletion strains, locus YMR205C, strain PFK2, active compounds read low 0.111 | S. cerevisiae deletion strains, locus YMR231W, strain pep5, active compounds read low 0.0788 | S. cerevisiae deletion strains, locus YNL071W, strain lat1, active compounds read low 0.0711 | S. cerevisiae deletion strains, locus YNL183C, strain NPR1, active compounds read low -0.00756 | S. cerevisiae deletion strains, locus YNL209W, strain ssb2, active compounds read low 0.0719 | S. cerevisiae deletion strains, locus YNL248C, strain rpa49, active compounds read low 0.0922 | S. cerevisiae deletion strains, locus YNL322C, strain KRE1 (second series), active compounds read low 0.0768 | S. cerevisiae deletion strains, locus YNR049C, strain mso1, active compounds read low 0.0681 | S. cerevisiae deletion strains, locus YOR001W, strain rrp6, active compounds read low 0.0917 | S. cerevisiae deletion strains, locus YOR070C, strain gyp1, active compounds read low 0.0717 | S. cerevisiae deletion strains, locus YOR080W, strain dia2, active compounds read low 0.0799 | S. cerevisiae deletion strains, locus YOR083W, strain WHI5, active compounds read low 0.0798 | S. cerevisiae deletion strains, locus YOR106W, strain vam3, active compounds read low 0.0853 | S. cerevisiae deletion strains, locus YOR231W, strain MKK1, active compounds read low 0.13 | S. cerevisiae deletion strains, locus YOR265W, strain rbl2, active compounds read low 0.0688 | S. cerevisiae deletion strains, locus YOR270C, strain vph1, active compounds read low 0.122 | S. cerevisiae deletion strains, locus YOR290C, strain snf2, active compounds read low 0.0764 | S. cerevisiae deletion strains, locus YPL051W, strain arl3, active compounds read low 0.0808 | S. cerevisiae deletion strains, locus YPL078C, strain atp4, active compounds read low 0.081 | S. cerevisiae deletion strains, locus YPL106C, strain sse1, active compounds read low 0.126 | S. cerevisiae deletion strains, locus YPL240C, strain hsp82, active compounds read low 0.0722 | S. cerevisiae deletion strains, locus YPL256C, strain CLN2, active compounds read low 0.186
inactive: S. cerevisiae deletion strains, locus YJR075W, strain HOC1, active compounds read low 0.999 | S. cerevisiae deletion strains, locus YKL009W, strain mrt4, active compounds read low 0.976 | S. cerevisiae deletion strains, locus YKL068W, active compounds read low 0.989 | S. cerevisiae deletion strains, locus YKL085W, strain MDH1 (second series), active compounds read low 0.989 | S. cerevisiae deletion strains, locus YKL085W, strain MDH1, active compounds read low 0.989 | S. cerevisiae deletion strains, locus YKL190W, strain CNB1, active compounds read low 1.01 | S. cerevisiae deletion strains, locus YKR001C, strain vps1, active compounds read low 0.983 | S. cerevisiae deletion strains, locus YLR039C, strain RIC1, active compounds read low 1 | S. cerevisiae deletion strains, locus YLR058C, strain SHM2, active compounds read low 0.994 | S. cerevisiae deletion strains, locus YLR102C, strain apc9, active compounds read low 0.981 | S. cerevisiae deletion strains, locus YLR262C, strain YPT6, active compounds read low 1.02 | S. cerevisiae deletion strains, locus YLR268W, strain sec22, active compounds read low 0.998 | S. cerevisiae deletion strains, locus YLR330W, strain CHS5, active compounds read low 0.996 | S. cerevisiae deletion strains, locus YLR342W, strain FKS1 (second series), active compounds read low 0.993 | S. cerevisiae deletion strains, locus YLR371W, strain rom2, active compounds read low 0.975 | S. cerevisiae deletion strains, locus YLR418C, strain cdc73, active compounds read low 0.995 | S. cerevisiae deletion strains, locus YML016C, strain PPZ1, active compounds read low 0.998 | S. cerevisiae deletion strains, locus YML032C, strain rad52, active compounds read low 0.968 | S. cerevisiae deletion strains, locus YML124C, strain tub3, active compounds read low 0.984 | S. cerevisiae deletion strains, locus YMR078C, strain ctf18, active compounds read low 0.969 | S. cerevisiae deletion strains, locus YMR223W, strain ubp8, active compounds read low 0.975 | S. cerevisiae deletion strains, locus YMR263W, strain SAP30, active compounds read low 1 | S. cerevisiae deletion strains, locus YMR307W, strain GAS1, active compounds read low 0.902 | S. cerevisiae deletion strains, locus YNL067W, strain RPL9B, active compounds read low 1 | S. cerevisiae deletion strains, locus YNL128W, strain TEP1, active compounds read low 0.997 | S. cerevisiae deletion strains, locus YNL153C, strain GIM3, active compounds read low 1.01 | S. cerevisiae deletion strains, locus YNL233W, strain BNI4, active compounds read low 1 | S. cerevisiae deletion strains, locus YNL250W, strain rad50, active compounds read low 0.98 | S. cerevisiae deletion strains, locus YNL271C, strain bni1, active compounds read low 0.974 | S. cerevisiae deletion strains, locus YNL298W, strain CLA4, active compounds read low 0.971 | S. cerevisiae deletion strains, locus YNL307C, strain MCK1, active compounds read low 0.981 | S. cerevisiae deletion strains, locus YNL322C, strain KRE1, active compounds read low 0.997 | S. cerevisiae deletion strains, locus YNR052C, strain pop2, active compounds read low 0.978 | S. cerevisiae deletion strains, locus YOL006C, strain TOP1, active compounds read low 1.01 | S. cerevisiae deletion strains, locus YOL012C, strain htz1 1.56 | S. cerevisiae deletion strains, locus YOL147C, strain pex11, active compounds read low 0.989 | S. cerevisiae deletion strains, locus YOR061W, strain CKA2, active compounds read low 1.01 | S. cerevisiae deletion strains, locus YOR069W, strain VPS5, active compounds read low 0.999 | S. cerevisiae deletion strains, locus YOR136W, strain idh2, active compounds read low 0.977 | S. cerevisiae deletion strains, locus YOR144C, strain elg1, active compounds read low 0.981 | S. cerevisiae deletion strains, locus YOR184W, strain ser1, active compounds read low 0.965 | S. cerevisiae deletion strains, locus YOR316C, strain cot1, active compounds read low 0.984 | S. cerevisiae deletion strains, locus YPL055C, strain LGE1, active compounds read low 1.01 | S. cerevisiae deletion strains, locus YPL241C, strain CIN2, active compounds read low 1 | S. cerevisiae deletion strains, locus YPR119W, strain clb2, active compounds read low 0.985 | S. cerevisiae deletion strains, locus YPR141C, strain kar3, active compounds read low 0.978 | S. cerevisiae deletion strains, locus YPR163C, strain tif3, active compounds read low 0.98 | S. cerevisiae deletion strains, locus YPR167C, strain met16, active compounds read low 0.989 | S. cerevisiae deletion strains, strain wtn01, active compounds read low 0.99 | S. cerevisiae strains, strain wild type, active compounds read low 0.997
